The record followed here is PubChem BioAssay AID1566 (Sanford-Burnham Center for Chemical Genomics, 2009).

One may read the inhibition as the drop in the measured response relative to a control, in per cent.

Structures are written as SMILES. Screen size: about 290,000 compounds; about 1,800 (0.62%) were called active. Cut-off read from the data, not from the text of the source: active = inhibition above about 50%; inactive = the rest. Only a selection was taken, and actives are over-represented in it overall.

A short description of the test: NOD2 signaling inhibitors, cell-based, luminescence, uHTS, HEK293 (AID 1566). The settings on record: HEK293 NOD2/NF-kB luciferase reporter, at 4 µM, stronger effect = higher value. A general note: Reporter assays use an easily measured gene product as a stand-in for the process of interest.
Regarding `O=C(/C=C/c1cccc(Cl)c1)NCc1ccccc1`, the inhibition is 9.9% (inactive). With `CCN=C1NN=C(c2cc(C)n(CCc3ccccc3)c2C)CS1`, the inhibition is 0.1% (inactive). For the molecule `CC(C)(C)c1ccc(-n2ncc3c2CCCC3NC(=O)CN2CCCC2=O)cc1` (stereo not given), the inhibition is 35.8% (inactive). With `COC(=O)Cc1[nH]n(-c2nc3ccccc3s2)c(=O)c1C(C)=O`, the inhibition was -18.8% (inactive). Regarding `Cc1ccc2[nH]c(C)c(/C=C/c3cc[n+](C)cc3)c2c1`, the inhibition was 29.1% (inactive).

On to `CCN(CC)C(=O)c1ccc2c(=O)n(CCOC)c(=S)[nH]c2c1`, for which the inhibition is 17.5% (inactive).

Regarding `Cc1ccc(C(=O)NCCNc2ccc([N+](=O)[O-])cc2C(F)(F)F)cc1`, the inhibition is 16.4% (inactive).

Take `CCc1ccc(OCC(=O)NC(=S)Nc2ccc(C(C)=O)cc2)c(Br)c1`: the inhibition was 41.8% (inactive). The same measure for `CC(C(=O)NC1CCCCCC1)n1cc([N+](=O)[O-])cn1` (stereo not given): 3.3% (inactive); for `O=C(Cn1ncc2c3ccccc3n(Cc3ccc(F)cc3)c2c1=O)N1CCN(c2ncccn2)CC1`: 15.9% (inactive); for `COc1ccc(-n2c3c(cc(C#N)c2=O)C(=O)CCC3)cc1`: 6.2% (inactive).

For the molecule `CC(=O)C1=C(O)C(=O)N(c2nccs2)C1c1ccccc1` (stereo not given), the inhibition was -1.4% (inactive).

Consider `COc1cc(C(=O)OCC(C)=O)c([N+](=O)[O-])cc1OC`, for which the inhibition was 0.4% (inactive). The same measure for `Nc1cc(=O)[nH]c(SCc2ccccc2Cl)n1`: 23.4% (inactive); for `Cn1c(=O)c2c(-c3ccc(OC(F)F)cc3)cc(-c3ccccc3)nc2n(C)c1=O`: -4.7% (inactive); for `COc1cc(OC)c(OC)cc1CN1CCN(Cc2ccc(C(F)(F)F)cc2)CC1`: 5.4% (inactive). On to `CS(=O)(=O)Nc1ccccc1C(=O)NCCSCc1ccccc1`, for which the inhibition is -4.8% (inactive).

On to `Cc1oc(-c2ccc(Cl)cc2)nc1CN1CCCC(C(=O)N2CCOCC2)C1` (stereo not given), for which the inhibition was 10.7% (inactive). As to `Cc1cc(C)c(S(=O)(=O)N2CCCOC2CNC(=O)C(=O)NCc2ccco2)c(C)c1` (stereo not given), the inhibition is 15% (inactive). Turning to `CCOC(=O)Cc1ccc(NC(=O)c2ccccc2Br)cc1`, the inhibition is -12.2% (inactive).

Turning to `Cc1nn(-c2ccc(C(=O)O)cc2)c(C)c1Cl`, the inhibition is 11.5% (inactive). The same measure for `CNC(=S)N/N=C/c1c(C)c(C(=O)c2ccc(F)cc2)n2ccccc12`: 25.2% (inactive); for `COc1ccc(C(=O)c2cnc3ccccc3c2-c2ccccc2)cc1`: 29.3% (inactive). Consider `O=C(c1ccc(Cl)c([N+](=O)[O-])c1)N1CCCc2ccccc21`, for which the inhibition is -7.5% (inactive). Consider `CCC(=O)N1CCN(c2nc(C)nc3sc(C)c(C)c23)CC1`, for which the inhibition was 8.8% (inactive). Consider `Brc1cc(Br)c2nc3c(cc2c1)CCC3`, for which the inhibition was 7.6% (inactive). With `Cc1nc(N2CCN(c3ccccn3)CC2)c2c(C)c(C(=O)Nc3ccc(Cl)cc3)sc2n1`, the inhibition is 15.9% (inactive). For `COc1ccc(C(CC(=O)N2CCCC2)C(C)C)cc1` (stereo not given), the inhibition was -6.1% (inactive). With `CCOC(=O)C1=C2c3ccc4ccccc4c3CC(C)(C)N2C(=O)C1=O`, the inhibition was 17.7% (inactive). For the molecule `S=c1[nH]nc(-c2ccc(Cl)cc2)n1/N=C/c1cccs1`, the inhibition was -8.1% (inactive). The same measure for `COc1ccc(-c2noc(CCC(=O)O)n2)cc1`: 11.3% (inactive). For the molecule `O=C(CCNC(=O)c1ccco1)Nc1ccccc1N1CCOCC1`, the inhibition is -4.7% (inactive). As to `COc1ccc(CN(C)S(=O)(=O)c2nnc(NC(=O)c3cccc(OC)c3)s2)cc1`, the inhibition is 29.7% (inactive). `CCOC(=O)c1nc2sc3c(c2c(=O)[nH]1)CCC(C)C3` (stereo not given): the inhibition was 45.5% (inactive). In the case of `COc1cc(NC(C)=O)ccc1-c1cc2ccccc2oc1=O`, the inhibition was -3.4% (inactive). Take `[O-][N+]1=C2CCC/C(=N\O)C2=NC12CCCCC2`: the inhibition is -8.9% (inactive). In the case of `Cc1cc(C)c2c(N)c(C(=O)Nc3ncc(C)s3)sc2n1`, the inhibition is 62% (active). Then `COC(=O)c1ccc(C(=O)NC(=S)Nc2nc3c(s2)CCCC3)cc1`, with 5.1% (inactive). As for `CC(=O)Nc1ccc(/C(C)=N/NC(=O)c2ccc(CN3CCOCC3)cc2)cc1`, the inhibition was 6.9% (inactive). With `Cc1cc(C(=O)COc2cccnc2[N+](=O)[O-])c(C)n1-c1ccccc1`, the inhibition is 20.6% (inactive).

With `O=C(CC1C(=O)NCCN1Cc1ccccc1)NCCCOc1cccnc1` (stereo not given), the inhibition is 9.1% (inactive). Turning to `CC(C)c1ccc(C(C)NCCS(=O)(=O)c2ccc(Cl)cc2)cc1` (stereo not given), the inhibition is 14.9% (inactive). As to `CC(=O)c1cccc(NCC(=O)c2ccc(C)c([N+](=O)[O-])c2)c1`, the inhibition was 15.7% (inactive). In the case of `Cc1ccc(C)c(S(=O)(=O)NCc2ccncc2)c1`, the inhibition is 22.5% (inactive). On to `COc1ccc(-c2oc3cccnc3c2-c2ccc(OC)nc2)cc1`, for which the inhibition was -2.2% (inactive). As to `CCCc1cc(C(=O)Nc2ccc(C(=O)c3ccccc3)cc2)n(C)n1`, the inhibition was 54.7% (active). As to `CN1CCN(c2ccc(-c3ccc4ccccc4n3)cc2)CC1`, the inhibition is 79.9% (active). As for `COc1ccc(S(=O)(=O)N2CCC(N3CCN(c4ccccc4)CC3)CC2)cc1`, the inhibition was 16.7% (inactive).

In the case of `COc1ccc(-c2nn(-c3ccccc3)cc2/C=N/O)cc1`, the inhibition was 9.4% (inactive). Regarding `O=C(CNc1ccc(F)cc1)N/N=C/c1c(O)ccc2ccccc12`, the inhibition is 53.5% (active). In the case of `Cn1c(=O)oc2cc(S(=O)(=O)N3CCC(C(=O)N4CC=C(c5ccccc5)CC4)CC3)ccc21`, the inhibition was 7.5% (inactive). `CC(C)(C)c1ccc(S(=O)(=O)N2CCC(c3nc4ccc(Cl)cc4[nH]3)CC2)cc1`: the inhibition is -18.9% (inactive). Regarding `CC(C)(C)c1ccc(-n2ncc3c2CCCC3NC(=O)CCN2CCCC2=O)cc1` (stereo not given), the inhibition is 57.1% (active). On to `CCN(CC)c1ccc2cc(C(C)=O)c(=O)oc2c1`, for which the inhibition is -9.9% (inactive). For the molecule `Cc1cc([N+](=O)[O-])ccc1NC(=O)C(C)N1CCN(c2ccccn2)CC1` (stereo not given), the inhibition was 12% (inactive). For `Cc1ncc(CO)c(CNc2ccc(-c3nc4ccccc4[nH]3)cc2)c1O`, the inhibition is -99.7% (inactive). `Cc1csc(NC(=O)CSc2nnc(NC(=O)COc3ccc(Cl)cc3)s2)n1`: the inhibition is -17.3% (inactive). With `Nc1ncnc2c1ncn2Cc1ccccc1`, the inhibition is 6.4% (inactive). Turning to `Cc1sc2ncnc(NCCc3ccc(S(N)(=O)=O)cc3)c2c1C`, the inhibition was 55.7% (active). In the case of `Cc1nc(SCC(=O)N2CCCCC2)c2c(C)c(C)sc2n1`, the inhibition was 22.8% (inactive). For the molecule `COc1ccc(NC(=O)c2ccc3c(c2)C(=O)N(Cc2cccnc2)C3=O)c(OC)c1`, the inhibition is -3.5% (inactive). Take `O=C(NC1=NCCS1)C1COc2ccccc2O1` (stereo not given): the inhibition is 63.1% (active).

On to `Cc1ccc(OCC(=O)O/N=C(\N)c2ccncc2)cc1C`, for which the inhibition was -6.1% (inactive). Regarding `CC1Sc2ccc(S(=O)(=O)N3CCC(C(=O)Nc4cccc(Cl)c4)CC3)cc2NC1=O` (stereo not given), the inhibition was 14.4% (inactive). Consider `CCCCC1=CC2=CC(=O)C(C)(OC(=O)CC)C(=O)C2=CN1C1CCCC1` (stereo not given), for which the inhibition is 33.3% (inactive). The same measure for `CC(C)CNC(=O)c1cccc(C(=O)NCC(C)C)c1`: 7.3% (inactive); for `COc1ccc(OCC(=O)Nc2cc(-c3nn(C)c(=O)c4ccccc34)ccc2OC)cc1`: 46.6% (inactive). For `CCc1cc2c3c(c1)C(C)CC(C)(C)N3C(=O)C2=O` (stereo not given), the inhibition was 11.8% (inactive). For `CN(C)S(=O)(=O)c1ccc(Nc2nc(C3CC3)nc3c2nnn3Cc2ccccc2Cl)cc1`, the inhibition is 58.7% (active). Take `O=C(N/N=C/c1cccc2ccccc12)c1cc(C2CC2)[nH]n1`: the inhibition is 10.5% (inactive). `CC1=CC(=C2C(=O)c3ccccc3C2=O)C=C(C)N1C`: the inhibition is -61.9% (inactive). Then `COc1ccc(C2NC(=O)NC(C)=C2[N+](=O)[O-])cc1OC` (stereo not given), with 9.2% (inactive); and `O=[N+]([O-])c1cc(Cl)ccc1NCCNc1ncc(C(F)(F)F)cc1Cl`, with 12.4% (inactive). Then `CC(C)CCNC(=O)c1cc(S(=O)(=O)N2CCc3ccccc32)cn1C`, with 26.2% (inactive); and `CNC(=O)C(=O)NCC1OCCN1S(=O)(=O)c1ccc(OC)c(OC)c1` (stereo not given), with -11.3% (inactive). On to `CC(C)NC(=O)NC(=O)COC(=O)C1(C)CC1(Cl)Cl` (stereo not given), for which the inhibition was -8.2% (inactive).

For the molecule `O=C(NNc1ccc(F)cc1)c1c(F)cccc1Cl`, the inhibition is -2.7% (inactive). Turning to `c1ccc(-c2noc(-c3ccc4ccccc4c3)n2)nc1`, the inhibition is 45% (inactive).

Take `Cc1ccc2[nH]c(=O)c3cc(C(=O)N(C)c4ccccc4C)sc3c2c1`: the inhibition is 13.1% (inactive). `Oc1ccc(Br)cc1CNc1nccs1`: the inhibition was -5.1% (inactive).
